Values joined by “and” are separate entries in the source; they are usually repeats but may differ in a detail not shown here. Equal entries are not always repeated. About 2,000 (36%) of roughly 5,500 compounds were called active. Roughly 18% stayed inconclusive and do not appear here. Rule as the data show it: active = normalized growth mostly below about 0.91 (no sharp cut-off); inconclusive = no clear call, values can overlap the other calls; inactive = mostly above about 0.92. Some of the results follow.
Experiment: chemical genetic growth profiling, strain panel (AID 1159580);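 also: tested at 20 µM; growth read once vehicle control cultures reached saturation at 30 °C; 1 = growth at the plate median or of vehicle wells; lower values mean less growth of the strain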
Settings: S. cerevisiae deletion strains, growth OD

Measured: normalized growth

C#C[C@]1(O)CCC2C3CCC4=C(CCC(=O)C4)C3CC[C@@]21C (some centres undefined)
active: locus YDR137W, strain rgp1, active compounds read low 0.807
inactive: locus YAL021C, strain ccr4, active compounds read low 0.992 | locus YAL026C, strain drs2, active compounds read low 0.942 | locus YAL030W, strain snc1, active compounds read low 0.987 | locus YBL061C, strain skt5, active compounds read low 0.993 | locus YBR009C, strain hhf1, active compounds read low 0.941 | locus YBR021W, strain FUR4, active compounds read low 0.977 | locus YBR023C, strain chs3, active compounds read low 0.986 | locus YBR171W, strain sec66, active compounds read low 0.974 | locus YBR229C, strain ROT2, active compounds read low 1.01 | locus YBR231C, strain swc5, active compounds read low 1 | locus YBR279W, strain paf1, active compounds read low 0.982 | locus YCL011C, strain gbp2, active compounds read low 0.98 | locus YCL016C, strain dcc1, active compounds read low 0.994 | locus YCL029C, strain bik1, active compounds read low 1.01 | locus YCL061C, strain MRC1, active compounds read low 0.971 | locus YCL069W, strain vba3, active compounds read low 0.973 | locus YCR088W, strain abp1, active compounds read low 0.986 | locus YDL005C, strain med2, active compounds read low 0.982 | locus YDL035C, strain GPR1, active compounds read low 0.964 | locus YDL040C, strain nat1, active compounds read low 0.989 | locus YDL074C, strain BRE1, active compounds read low 1.03 | locus YDL101C, strain DUN1, active compounds read low 1 | locus YDL134C, strain PPH21, active compounds read low 0.981 | locus YDL185W, strain tfp1, active compounds read low 1 | locus YDL192W, strain arf1, active compounds read low 1.01 | locus YDR001C, strain nth1, active compounds read low 0.983 | locus YDR069C, strain doa4, active compounds read low 0.97 | locus YDR101C, strain arx1, active compounds read low 0.984 | locus YDR150W, strain NUM1, active compounds read low 1.03 | locus YDR159W, strain sac3, active compounds read low 0.915 | locus YDR162C, strain NBP2, active compounds read low 1.02 | locus YDR195W, strain ref2 1.07 | locus YDR297W, strain sur2, active compounds read low 0.985 | locus YDR318W, strain mcm21, active compounds read low 0.98 | locus YDR334W, strain swr1, active compounds read low 0.996 | locus YDR335W, strain msn5, active compounds read low 0.97 | locus YDR388W, active compounds read low 1 | locus YDR392W, strain spt3, active compounds read low 0.761 | locus YDR502C, strain sam2, active compounds read low 0.985 | locus YEL003W, strain gim4, active compounds read low 0.971 | locus YEL037C, strain rad23, active compounds read low 0.98 | locus YEL061C, strain CIN8 (second series), active compounds read low 0.969 | locus YEL061C, strain CIN8, active compounds read low 1.02 | locus YER015W, strain faa2, active compounds read low 0.994 | locus YER016W, strain bim1, active compounds read low 0.976 | locus YER110C, active compounds read low 1 | locus YER111C, strain swi4, active compounds read low 1 | locus YER155C, strain BEM2 (second series), active compounds read low 0.974 | locus YER155C, strain BEM2, active compounds read low 1.02 | locus YER167W, strain BCK2, active compounds read low 1.01 | locus YFR010W, strain ubp6, active compounds read low 0.98 | locus YGL078C, strain dbp3, active compounds read low 0.995 | locus YGL086W, strain mad1, active compounds read low 0.99 | locus YGL167C, strain pmr1, active compounds read low 0.984 | locus YGL173C, strain kem1, active compounds read low 0.957 | locus YGL227W, strain vid30, active compounds read low 0.98 | locus YGL240W, strain doc1, active compounds read low 0.949 | locus YGL248W, strain PDE1, active compounds read low 1 | locus YGL253W, strain hxk2, active compounds read low 0.962 | locus YGR135W, strain pre9, active compounds read low 0.981 | locus YGR252W, strain gcn5, active compounds read low 0.893 | locus YHR013C, strain ard1, active compounds read low 0.965 | locus YHR027C, strain rpn1, active compounds read low 0.984 | locus YHR030C, strain SLT2, active compounds read low 1.03 and 0.904 | locus YHR079C, strain IRE1 (second series), active compounds read low 0.999 | locus YHR079C, strain IRE1, active compounds read low 0.873 | locus YHR094C, strain hxt1, active compounds read low 0.997 | locus YHR129C, strain ARP1, active compounds read low 1.02 | locus YHR142W, strain chs7, active compounds read low 0.921 | locus YHR200W, strain rpn10, active compounds read low 1 | locus YIL066C, strain RNR3, active compounds read low 1.02 | locus YIL073C, strain SPO22, active compounds read low 0.968 | locus YIL125W, strain kgd1, active compounds read low 1 | locus YIR030C, strain dcg1, active compounds read low 1.02 | locus YJL092W, strain hpr5, active compounds read low 0.986 | locus YJL095W, strain BCK1 (second series), active compounds read low 0.991 | locus YJL095W, strain BCK1, active compounds read low 0.979 and 0.922 | locus YJL115W, strain asf1, active compounds read low 0.975 | locus YJL129C, strain trk1, active compounds read low 0.884 | locus YJL134W, strain LCB3, active compounds read low 1.02 | locus YJL154C, strain vps35, active compounds read low 0.97 | locus YJL164C, strain tpk1, active compounds read low 0.949 | locus YJL166W, strain qcr8, active compounds read low 0.97 | locus YJL168C, strain set2, active compounds read low 1 | locus YJL187C, strain SWE1 (second series), active compounds read low 1.01 | locus YJL187C, strain SWE1, active compounds read low 0.981 | locus YJR043C, strain POL32, active compounds read low 1.02 | locus YJR066W, strain TOR1, active compounds read low 0.886

From PubChem BioAssay AID1159580 (chemical genetic matrix, 2015)
